# FBPA coupling cs – inhibits coupling enzyme system, counter-screen for aldolase hits | coupling enzyme system counterscreen, AmpLite Red fluorescence | activity change, negative = inhibition, % at 58.2 µM, hits read low | hit rate 0.67% among 290,000 | AID 2472; in the data active = activity change below about -30%
#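 Activity here indicates interference with the coupling reaction, not aldolase inhibition. Compounds at 57.5 uM final met coupling enzymes for 10 min at RT; substrate and AmpLite Red detection followed, with a 525/598 nm fluorescence read after 20 min.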
# Sfp PPTase inh – inhibitors of Bacillus subtilis Sfp phosphopantetheinyl transferase. Biochemical Sfp PPTase activity, qHTS. hit rate 3.5% among 310,000. AID 1490. Potency, µM, for inactives: largest response in the series, negative = inhibition, most hits filed as inhibitors;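 note: the enzyme is Sfp with the accession as filed and its product quenches rhodamine fluorescence; potency is the fitted concentration of half-maximal effect; 0% = enzyme reaction without inhibitor and -100% = no enzyme wells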
#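 Reaction rates are the 30-min fluorescence difference (ex 525, em 598 nm) in wells containing 15 nM Sfp, 5 uM rhodamine-CoA and 12.5 uM BHQ-2-YbbR at pH 7.6 with 10 mM MgCl2.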
# Giardia killer – kills Giardia lamblia; activity change, % at 7.66 µM, hits read low; hit rate 0.15% among 340,000; Giardia lamblia trophozoite viability; in the data active = activity change below about -80%; inconclusive = between about -30% and that limit;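 note: parasites exposed to compound for two days anaerobically before the ATP read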
#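 Killing of trophozoites was scored by loss of ATP luminescence after a 48 hrs anaerobic exposure to compounds at 37 deg C, using 100 cells per well.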
# ELG1 DNA repair – blocks ELG1-dependent DNA repair in HEK293T cells; hit rate 2.3% among 330,000; Potency, µM (top dose mostly 46.1 µM), without a hit: at the highest dose activity change, negative = inhibition, most hits filed as inhibitors; HEK293T ELG1-luciferase reporter, luminescence, 16 h; DNA damage induced by 5-fluorouridine; note: potency is the fitted concentration of half-maximal effect; nearly all actives have a fitted effect of over 55% in size
#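 Reporter activity after DNA damage by 5-fluorouridine is monitored. Compound-treated cells incubate 16 hr at 37 °C, then ONE-Glo is added for 30 min before luminescence reading.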
# Numbers without * were called inactive; u = inconclusive; x = no result shown. Sampled rows, rich in hits. Any-hit rate of the full collection: about 5.5%. Unless noted, calls come from the whole dose curve; as a rule, active = well fitted curve in the direction sought with a large enough effect; inconclusive = small, poorly fitted or top-dose-only effect, or another doubt; inactive = no such curve, though single readings can be large; an effect the other way counts as inactive or inconclusive. Unless noted, % is set by controls: 0 for no effect and ±100 for the full control effect.
SMILES,FBPA coupling cs,Sfp PPTase inh,Giardia killer,ELG1 DNA repair
CCC(C)c1ccc(OCc2ccc(C(=O)O)o2)cc1 (stereo not given),18,12%,-6,u
COc1ccc(C(=O)Nc2cc(OC)ccc2OC)cc1,-3,4%,-3,u
Cc1noc(C)c1-c1nc(N(C)Cc2ccco2)c2ccccc2n1,1,79µM*,x,x
O=C(Cc1cccc(NC(=O)C2CCCN(C(=O)C3CC3)C2)c1)Nc1ccc(C(=O)N2CCOCC2)cc1 (stereo not given),x,x,-21,x
CCc1nc(SCC(=O)N2CC(=O)Nc3ccccc32)c2c(C)c(C)sc2n1,-1,11%,32,23µM*
COc1ccc(C2/C=C\CN(CC3CCCCC3)C(Cc3ccccc3)C(=O)N2Cc2ccc(F)cc2)cc1 (stereo not given),-1,12%,23,x
COc1cc(/C=N\NS(=O)(=O)c2ccccc2)cc(OC)c1OC,-8,15%,-10,9%
CC(NC(=O)/C=C/c1ccco1)c1nc2ccccc2n1Cc1c(Cl)cccc1Cl (stereo not given),0,50µM*,-8,-6%
CCNC(=O)C1CCCN(c2nc(C)cc(C)n2)C1 (stereo not given),2,20%,-24,4%
Cc1ccc(S(=O)(=O)NCC(=O)N(c2ccccc2)C(C(=O)NCc2ccccc2)c2ccco2)cc1 (stereo not given),0,79µM*,18,-14%
CC(C)(C)C1CCCCC1NC(=O)c1ccncc1 (stereo not given),1,7%,-25,-1%
Cc1cc(Br)ccc1NC(=O)CNC(=O)c1cnn(C)c1,x,x,2,29%
O=C(Cc1cccs1)N/N=C/c1ccco1,-1,0%,-9,u
Cc1ccc(-c2nnc(NC3CCCCC3)c3ccccc23)cc1S(=O)(=O)N1CCN(C)CC1,1,-15%,6,23µM*
CCOC(=O)c1c(NC(=S)Nc2cc([N+](=O)[O-])ccc2OC)sc2c1CCCCC2,1,22µM*,x,6%
COCCn1c(C)cc(C2=NNC(=NC3CC3)SC2)c1C,1,50µM*,u,5.2µM*
Cc1c(C)c(C)c(S(=O)(=O)NCCC(=O)N2CCN(Cc3ccc(C#N)cc3)CC2)c(C)c1C,x,x,-4,-17%
CC(C)C[C@@H](CC(=O)N[C@H](CC(=O)N[C@@H]1CCCC[C@H]1C(=O)N[C@H](CC(=O)N[C@@H](CCC(=O)O)CC(=O)O)Cc1ccccc1)C(C)C)NC(=O)[C@@H]1CNCC[C@H]1N,-2,-3%,x,x
CCN(CC(=O)Nc1c(F)cccc1F)C(=O)Cc1ccc(S(=O)(=O)N2CCOCC2)s1,x,x,-11,30%
CNC(=O)CSc1nnc(NC(=O)C2CC(=O)N(c3ccccc3OC)C2)s1 (stereo not given),x,50µM*,-2,-13%
CC(=O)NS(=O)(=O)c1ccc(NC(=O)c2cccc(S(=O)(=O)N3CCc4ccccc43)c2)cc1,0,20%,6,-9%
O=C(NCc1ccco1)c1ccc([N+](=O)[O-])o1,-5,-27%,-81*,-12%
Cc1ccc(-n2nnnc2SC(C)C(=O)NCC(=O)Nc2ccc(F)c(F)c2F)c(C)c1 (stereo not given),-3,-7%,-1,18µM*
O=C1CS/C(=N/N=C2C3CC4CC(C3)CC2C4)N1,4,24%,-17,14%
O=c1c(O)c(-c2cc(O)c(O)c(O)c2)oc2cc(O)ccc12,-10,u,x,x
SMILES,FBPA coupling cs,Sfp PPTase inh,Giardia killer,ELG1 DNA repair
CC(C)Nc1nc2nonc2nc1Nc1ccccc1,6,31%,-16,16µM*
CSCCC(NC(=O)COc1ccccc1)C(=O)NCC1COc2ccccc2O1 (stereo not given),x,-3%,21,2%
COc1cc2c(cc1OC)C(CC#N)=NC(C)(C)C2,-2,79µM*,-17,u
Cc1ccc(S(=O)(=O)N(C)C)cc1NC(=O)CSc1nc2ncc(Cl)cc2[nH]1,x,x,-2,-14%
CCOC(=O)c1c(NC(=O)c2ccncc2)sc(C)c1C,0,22µM*,0,-4%
COc1ccc(-c2nc3c(=O)n(C)c(=O)nc-3n(C)n2)cc1,x,x,-99*,x
c1cncc(-c2cc(NCc3cccs3)ncn2)c1,2,-26%,x,x
C=CCn1c(SCC(=O)NCc2ccco2)nc2sc3c(c2c1=O)CCCC3,2,26%,0,7%
COC(=O)Cc1cc(=O)n2[nH]c(C(F)(F)F)nc2n1,-34*,-24%,-4,11%
CCCCNS(=O)(=O)c1ccc2nc(SCC(=O)Nc3sccc3C#N)[nH]c2c1,-4,63µM*,3,16µM*
Cc1ccc[n+](C2C(c3ccc([N+](=O)[O-])cc3)C(C#N)=C([S-])NC2(O)C2CC2)c1 (stereo not given),-16,25µM*,1,-2%
Cn1c(=O)c2c(nc(N/N=C/c3cccs3)n2Cc2ccccc2)n(C)c1=O,-11,-12%,-2,6.5µM*

# High-throughput results: PubChem, National Center for Advancing Translational Sciences (NCATS)
